Data: PubChem BioAssay (NCATS)
Records with an inconclusive call do not appear. The source made the active and inactive calls. Calls come from the whole dose curve; as a rule, active = well fitted curve in the direction sought with a large enough effect; inconclusive = small, poorly fitted or top-dose-only effect, or another doubt; inactive = no such curve, though single readings can be large; an effect the other way counts as inactive or inconclusive.

What was measured:
[1] = qHTS Assay for Identifying Gametocytocidal Compounds (AID 743244);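 note: % is set by controls: 0 for no effect and ±100 for the full control effect; actives lower the fluorescent signal which means gametocytes are killed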; settings: P. falciparum 3D7 stage III-V gametocytes, alamarBlue, 72 h; max response: hits give low values
In short: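 P. falciparum 3D7 stage III–V gametocytes (20,000 cells/well) were exposed to compounds for 72 h at 37 °C, 5% CO2. AlamarBlue was then added for 24 h; decreased resorufin fluorescence (Ex 525/Em 598 nm) indicated loss of viability.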

[2] = tested on: KB-3-1; test: Cytotoxic Profiling of Annotated Libraries Using Quantitative High-Throughput Screening (AID 1296008); settings: Five cell lines viability, CellTiter-Glo ATP luminescence, 48-72 h; max response: hits give low values; note: % is set by controls: 0 for no effect and ±100 for the full control effect; nearly all actives have a fitted effect of over 60% in size
In short: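 Cytotoxicity was measured as CellTiter-Glo ATP luminescence, read after 10 min at room temperature. Compound treatment of the cells lasted 48 or 72 hr at 37 degrees Celsius in a qHTS format.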

[3] = tested on: astro; test: Drug repurposing screens with cells derived from glioblastoma tumor samples (AID 1345199); settings: viability, ATP luminescence, 48 h; series mostly up to 45.9 µM; note: % is set by controls: 0 for no effect and ±100 for the full control effect; nearly all actives have a fitted effect of over 40% in size
In short: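 Primary testing used CD133+ neurospheres from four GBM patients, seven concentrations, 48 h exposure and ATP-based viability; confirmation added three slower-growing patient lines.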

[4] = biological target: Luciferin 4-monooxygenase (Photinus pyralis) (UniProt P08659); test: Biochemical firefly luciferase enzyme assay for NPC (AID 624030);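 note: purified P. pyralis luciferase at 10 nM with luciferin and ATP substrate; 0% = DMSO and -100% = full luciferase inhibition by PTC124 control; nearly all actives have a fitted effect of over 70% in size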
In short: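 Direct inhibition of firefly luciferase enzyme (10 nM final, 50 mM Tris Acetate) assessed by luminescence within 5 minutes. Percent activity scaled between DMSO and PTC124 positive control, with concentration-effect curves classified by fit quality and response.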

[5] = P-glycoprotein substrates identified in KB-8-5-11 adenocarcinoma cell line, qHTS therapeutic library screen (AID 1346987); note: % is set by controls: 0 for no effect and ±100 for the full control effect; nearly all actives have a fitted effect of over 65% in size
In short: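 In this qHTS, P-gp-rich KB-8-5-11 cells received library compounds across a concentration range. Viability was quantified by luminescence after 72 h at 37 degree C.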

Sequence of Luciferin 4-monooxygenase (Photinus pyralis) (P08659 whole entry, looked up): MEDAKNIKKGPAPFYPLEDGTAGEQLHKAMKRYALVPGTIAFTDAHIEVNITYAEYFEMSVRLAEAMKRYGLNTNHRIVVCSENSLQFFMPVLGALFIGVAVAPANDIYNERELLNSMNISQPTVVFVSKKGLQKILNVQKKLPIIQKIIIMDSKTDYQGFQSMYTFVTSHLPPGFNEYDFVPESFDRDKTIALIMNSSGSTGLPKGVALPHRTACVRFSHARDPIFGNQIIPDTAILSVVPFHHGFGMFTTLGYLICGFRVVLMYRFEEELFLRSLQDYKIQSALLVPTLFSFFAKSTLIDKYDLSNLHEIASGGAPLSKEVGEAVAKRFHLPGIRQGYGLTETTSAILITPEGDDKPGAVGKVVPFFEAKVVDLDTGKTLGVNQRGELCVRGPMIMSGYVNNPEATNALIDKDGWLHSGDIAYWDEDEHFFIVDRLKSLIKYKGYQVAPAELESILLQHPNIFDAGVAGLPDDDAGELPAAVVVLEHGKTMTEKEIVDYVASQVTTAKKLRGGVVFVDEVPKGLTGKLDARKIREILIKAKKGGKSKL

CCc1cc(OC)c(C[C@@H](C)N)cc1OC
inactive: max response [1] 0.694% | max response [2] -13.5% | Potency [3]

C/C=C(\CC)C(=O)NC(N)=O
inactive: Potency [4] | max response [1] -0.86% | Potency [5] | max response [2] -1.21% | Potency [3]

O=P1(N(CCCl)CCCl)NC(OO)CCO1 (stereo not drawn)
inactive: Potency [4] | max response [1] -1.64% | Potency [5] | max response [2] 2.7% | Potency [3]

O=C1CN=C(c2ccccc2)c2cc(Cl)ccc2N1
inactive: Potency [4] | max response [1] 38.4% | Potency [5] | max response [2] -13.7% | Potency [3]
